# Screens from PubChem BioAssay.
# A selection: hits, their analogues and other compounds. The true share with any hit is near 2.4%.
# D2 PAM-1 – HTS Assay for Positive Allosteric Modulators of the Human D2 Dopamine Receptor: Primary Screen for Potentiators; potentiation, % at 10 µM; actives 0.34% (n = 340,000); HEK293 T-REx D2, calcium flux, EC20 dopamine potentiation; AID 485347, 2010;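 active = potentiation over 3 SD above the plate norm, cut at about 30% in these data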; note: 0% is about no effect
# Target sequence (P14416 whole entry, looked up): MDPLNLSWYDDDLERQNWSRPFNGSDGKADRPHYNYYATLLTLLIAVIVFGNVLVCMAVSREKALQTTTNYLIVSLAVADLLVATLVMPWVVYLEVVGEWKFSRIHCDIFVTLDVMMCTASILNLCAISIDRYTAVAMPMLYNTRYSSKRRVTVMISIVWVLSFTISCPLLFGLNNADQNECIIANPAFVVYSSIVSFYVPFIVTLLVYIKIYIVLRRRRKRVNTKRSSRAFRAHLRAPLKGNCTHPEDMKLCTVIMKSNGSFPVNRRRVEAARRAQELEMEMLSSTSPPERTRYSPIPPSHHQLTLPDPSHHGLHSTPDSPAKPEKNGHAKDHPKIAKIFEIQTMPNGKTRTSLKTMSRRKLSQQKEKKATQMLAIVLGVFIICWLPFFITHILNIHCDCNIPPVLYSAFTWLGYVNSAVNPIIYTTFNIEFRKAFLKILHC
#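 Calcium flux readout, no-wash dye, 1 read/s. Inducible HEK293 Trex D2 line, overnight 30 C. Compound alone 180 s (agonist flags), then EC20 dopamine, another 180 s to score potentiation.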
# D2 PAM-2 – Beta-Arrestin HTS for Positive Allosteric Modulators of the Human D2 Dopamine Receptor: Potentiators; D(2) dopamine receptor (Homo sapiens), P14416; DiscoveRx D2 beta-arrestin cells, luminescence, 90 min; 100% = 57 uM dopamine signal; potentiation, % (test concentration not listed); actives 0.23% (n = 360,000); AID 624464, 2012; in the data active = potentiation above about 50%; inconclusive = mostly about 30% to 49%
#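 D2 cells co-treated with compound plus 50 nM dopamine (EC20) for 90 min at 37 deg C to detect potentiation. Beta-arrestin recruitment was read as enzyme-fragment luminescence after 1 h at ambient temperature. Full response was set by 57 uM dopamine.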
# D2 antagonist – HTS Assay for Allosteric Antagonists of the Human D2 Dopamine Receptor: Primary Screen for Antagonists; HEK293 TREx D2 cells, calcium flux, dopamine EC80; inhibition, % at 10 µM; actives 2% (n = 340,000); in the data active = inhibition above about 30%; inactive = below that, where a call was filed; note: 0% is about no effect
#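 Tetracycline-induced HEK293 T-REx cells expressing D2 force-coupled to calcium signalling were dye-loaded, exposed to compound for 180 s, then challenged with an EC80 of dopamine; calcium flux was followed kinetically for a further 180 s.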
# D2 ag-1 – HTS Assay for Allosteric Agonists of the Human D2 Dopamine Receptor: Primary Screen for Agonists | D(2) dopamine receptor (Homo sapiens), P14416 | HEK293 T-REx D2 cells, calcium flux agonist mode | activation, % at 2 µM | actives 0.53% (n = 340,000) | AID 485358, 2010;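 active = activation over 3 SD above normal in the single-dose calcium agonist read, cut at about 30% in these data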; note: 0% is about no effect
#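 Calcium-flux readout, 1 cycle/sec over 180 s following compound pin transfer, in inducible HEK293 Trex D2 cells (force-coupled); dopamine controls included. Positive calcium responses during this window marked compounds as potential agonists.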
# D2 ag-2 – Beta-Arrestin HTS for Positive Allosteric Modulators of the Human D2 Dopamine Receptor: Agonists; activation, % (test concentration not listed); DiscoveRx PathHunter D2 beta-arrestin, luminescence, 90 min; 100% = 57 uM dopamine signal; actives 0.084% (n = 360,000); in the data active = activation above about 40%; inconclusive = between about 15% and that limit
#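 Agonist mode: compounds alone added to overnight-plated D2 PathHunter cells for 90 min at 37 C, with 57 uM final dopamine (EC100) defining full response. Beta-arrestin recruitment detected by chemiluminescent reagent, read after 1 h at ambient temperature.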
# Numbers without * were called inactive; u = inconclusive; x = no result shown.
SMILES,D2 PAM-1,D2 PAM-2,D2 antagonist,D2 ag-1,D2 ag-2
Cc1ccccc1C(=O)O/N=C(\N)c1ccccc1,2,2,5,0,u
CCOC(=O)C(=NCCCN(C)C)NNc1ccc(Br)cc1,2,-11,-1,0,5
CCc1ccccc1NC(=O)CN(Cc1ccccc1)S(=O)(=O)c1ccc2nc(C)sc2c1,-9,x,x,1,x
COCCn1c(CN2CCN(c3cccc(Cl)c3)CC2)nc2c1c(=O)n(C)c(=O)n2C,-6,-8,3,1,0
CN(C)CC(O)COc1cccc(OCC(O)CN(C)C)c1 (stereo not given),-5,-4,55*,0,-3
Cc1ccc2c(c1)C1CN(C)CCC1N2C(=O)c1ccccc1NS(=O)(=O)c1ccc(F)cc1 (stereo not given),1,-1,-10,0,-1
Cc1ccc(Cn2c(SCC(=O)NCc3ccccc3Cl)nc3ccsc3c2=O)cc1,14,x,x,-1,x
CC(=O)c1cccc(-c2ccnc3c2CC(C(=O)NCc2cccs2)O3)c1 (stereo not given),x,-1,x,x,3
Oc1ccc(/C=N/N2CCCCC2)c(O)c1O,x,9,x,x,2
CCc1ccc(-c2cc(C)no2)cc1S(=O)(=O)Nc1cc(OC)c(OC)c(OC)c1,x,x,x,-1,x
COc1ccc(/C=N/NC(=O)c2ccc(O)cc2O)cc1CSc1ccccn1,-15,-1,19,39*,0
CCN(CC)c1ccc(/C=C/C(=O)c2ccc(Br)cc2)cc1,-21,15,71*,94*,-2
CCOC(=O)c1c(C)oc2c1c(C(c1cccnc1)N1CCCCC1)c(O)c1ccccc12 (stereo not given),-3,102*,-2,0,u
COc1ccc(CC(=O)OC(C)C(=O)c2ccc(C)cc2)cc1 (stereo not given),2,-2,1,2,-6
C/C(=N\Nc1ncnc2sc(C)c(C)c12)c1ccccn1,10,20,-19,46*,-4
Brc1cccc(OCCCCN2CCCCC2)c1,-37,-13,88*,1,-1
CCc1nnc(NC(=O)c2ccc(-c3ccc(Cl)cc3)o2)s1,2,-23,-4,0,0
O=[N+]([O-])c1ccc(NC2CCN(Cc3ccccc3)CC2)c([N+](=O)[O-])c1,-7,-4,17,0,12
COc1cccc(-n2ccnc2SCC(=O)Nc2nc3ccc(C)cc3s2)c1,-10,x,x,-8,x
CCOC(=O)CC1Sc2ccccc2NC1=O (stereo not given),18,-4,-11,x,-4
CN1C2=C(C#N)C(c3ccccc3)(C(F)(F)F)NC(=O)N2c2ccccc21 (stereo not given),13,6,32*,0,2
COCc1cc(=O)n2[nH]c(SC)nc2n1,36*,-3,5,0,0
CCCC(=O)Nc1ccc(NC(=O)c2ccccc2)nc1,-9,-3,-5,1,-3
Cc1oc(-c2cccc(Cl)c2)nc1CSc1nc2c(c(=O)[nH]1)CCC2,-1,-7,8,-1,-1
CCOC(=O)C1=C(CN2CCN(C(=O)c3ccco3)CC2)NC(=O)NC1c1ccc(C)cc1 (stereo not given),1,-12,37*,2,2
SMILES,D2 PAM-1,D2 PAM-2,D2 antagonist,D2 ag-1,D2 ag-2
O=C(N/N=C/c1cc2c(cc1Br)OCO2)c1ccccn1,1,1,15,-1,-2
CC(C)c1ccccc1OCCCN1CCCC1,-14,-7,65*,0,5
NC(=O)C(c1ccccc1)C1CCCCC1 (stereo not given),-5,-23,52*,0,-5
CCOc1ccc(S(=O)(=O)n2nc(C)cc2C)cc1,0,1,-11,1,2
COCC(=O)NC1CC2CCCC(C1)N2Cc1ccccc1 (stereo not given),-27,-19,42*,0,-1
O=C(Cc1ccc([N+](=O)[O-])cc1)Oc1ccccc1,x,-4,x,x,-2
CC(=O)Nc1sc(/C(C#N)=C\c2cccc(Cl)c2)nc1-c1ccc(C)cc1,-14,6,30*,61*,0
Cc1ccc2oc(=O)c3cc(C(=O)Nc4ccc(F)cc4F)sc3c2c1,-2,x,x,1,x
Nc1ccc(C(=O)N2CCN(S(=O)(=O)c3ccc(Br)cc3)CC2)cc1[N+](=O)[O-],2,16,35*,1,1
CCOc1ccc(C2C(C#N)=C(N)SC(N)=C2C#N)c(OCC)c1,0,9,31*,1,2
COc1ccc(/C(N)=N/OC(=O)c2cccc([N+](=O)[O-])c2C)cc1,-10,4,-5,1,3
O=c1c2ccccc2[nH]c(=S)n1CCCN1CCN(c2ccccc2)CC1,5,u,-24,1,u
COc1ccccc1N1CCN(C(=O)CCc2c[nH]c3ccccc23)CC1,5,-1,45*,0,-5
CCOC(=O)C1CCN(c2ccccc2CN2CCN(c3ccccc3OCC)CC2)CC1,-18,-24,61*,0,-15
c1ccc(-c2noc(CN3CCc4sccc4C3)n2)cc1,3,10,35*,0,2
CCN1CCN(c2ncnc3scc(-c4ccc(C)c(C)c4)c23)CC1,-1,-1,8,9,13
O=C(c1ccc(N2CCC3(CC2)OCCO3)c([N+](=O)[O-])c1)N1CCOCC1,19,-5,31*,0,-3
Nc1ccc(-c2nc3ccc(-c4nc5ccccc5o4)cc3[nH]2)cc1,2,65*,-21,0,3
CCOC(=O)c1cccc(NC(=O)c2cc3c(=O)n(C)c4ccccc4c3n2C)c1,0,x,x,0,x
O=C(NCC(c1cccs1)N1CCOCC1)c1ccccc1NS(=O)(=O)c1cc([N+](=O)[O-])ccc1Cl (stereo not given),12,-8,33*,-1,-2
O=C1CCCN1c1ccc(C(=O)N(Cc2nnc(-c3ccc(Cl)cc3)o2)C2CC2)cc1,-7,-11,-3,-1,-7
CCCn1c(C)nc2cc(Cl)c(N3CCN(c4nc(-c5ccc(C)cc5)cs4)CC3)cc21,3,-10,40*,0,-2
O=C(CCN1CCN(C(=O)c2ccco2)CC1)Nc1ccc(F)cc1,-27,-13,11,33*,0
Cn1c(O)c(/C=C2\C=Nc3ccccc32)sc1=Nc1ccc(C(=O)O)cc1,1,-4,-9,0,-1
